Bioassay records from PubChem BioAssay.
VP16 counter: counter-screen for ROR gamma inhibitors: Gal4-VP16 reporter; AID 2546; Drosophila S2 Gal4-VP16 UAS-luciferase, luminescence, 20 h; Potency, µM (doses to about 53.6 µM), for the others: top-dose activity, negative = inhibition, hits mostly inhibitors; 3.5% of 310,000 active;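 also: Gal4-VP16 expression switched on by copper sulfate through the metallothionein promoter; potency is read from the fitted curve at half-maximal effect; % is scaled to controls: 0 for no effect and ±100 for the full control effect; nearly all actives have a fitted effect of over 50% in size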
Six1-Eya2 blk: inhibitors of human Six1/Eya2 interaction. 0.56% of 360,000 active. activity change, % (concentration not given with the values). AlphaScreen GST-Six1/His-Eya2 binding, biochemical; stronger effect = lower value. Q15475+O00167; in the data active = activity change below about -65%; inconclusive = mostly about -30% to -63%; also: % is scaled to controls: 0 for no effect and ±100 for the full control effect
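Six1/Eya2 binding was read as AlphaScreen signal after compounds were pinned into GST-Six1 plus His-tagged Eya2 (5X stock 250/500 nM) in pH 8.0 Tris/NaCl/TCEP buffer, beads added, then incubated 1 h, 37 C, dark.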
MBNL1 CUG block: inhibitors of human MBNL1 binding to CUG repeat RNA | TR-FRET MBNL1-His/biotin-(CUG)12 binding, 665/545 ratio | Potency, µM (doses to about 57.5 µM), without a hit: at the top dose activity change, negative = inhibition, actives largely listed as inhibitors | 0.036% of 280,000 active | Q9NR56; active = well fitted inhibition curve with a large enough effect in the signal ratio, with a control signal flat, not every such curve was filed as active; inconclusive = small, poorly fitted or top-dose-only effect, or effect the other way, or a change in a side signal; inactive = no such curve, though single readings can be large or run the other way; the % refers to the signal ratio; also: potency is read from the fitted curve at half-maximal effect; % is scaled to controls: 0 for no effect and ±100 for the full control effect
Target sequence (Q9NR56 whole entry, looked up): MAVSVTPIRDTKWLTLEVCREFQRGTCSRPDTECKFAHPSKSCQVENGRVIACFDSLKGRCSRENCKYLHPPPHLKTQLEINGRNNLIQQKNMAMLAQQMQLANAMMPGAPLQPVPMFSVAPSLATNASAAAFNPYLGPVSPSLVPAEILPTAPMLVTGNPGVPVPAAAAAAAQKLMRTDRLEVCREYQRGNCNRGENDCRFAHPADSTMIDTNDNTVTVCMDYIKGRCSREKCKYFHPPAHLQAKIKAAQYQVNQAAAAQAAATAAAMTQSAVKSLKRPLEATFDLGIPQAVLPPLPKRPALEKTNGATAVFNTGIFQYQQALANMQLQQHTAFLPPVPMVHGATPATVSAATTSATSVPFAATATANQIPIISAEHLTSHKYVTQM
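TR-FRET between His-tagged MBNL1 and biotin-(CUG)12 RNA, detected with Tb anti-His antibody (0.055 ng/ul) and streptavidin-XL665 (5 nM), 60 min at room temperature. Compounds titrated 92 nM to 58 uM; 665/545 nm ratio normalized to buffer and complex controls.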
RORg inh: blocks mouse ROR gamma transcriptional activity | P51450 | Drosophila S2 Gal4-RORgamma UAS-luciferase reporter, 20 h | Potency, µM (highest dose often 53.6 µM), for inactives: at the highest dose activity change, negative = inhibition, most hits filed as inhibitors | 5.4% of 310,000 active; also: potency is read from the fitted curve at half-maximal effect; % is scaled to controls: 0 for no effect and ±100 for the full control effect; nearly all actives have a fitted effect of over 60% in size
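Drosophila Schneider cells stably carrying a metallothionein-driven Gal4 DBD–ROR gamma fusion and a UAS-Photinus luciferase reporter were exposed to compound for 1 hr, then induced with copper sulfate (700 uM final) for 20 hr at ambient temperature before luminescence reading.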
CBFb RUNX1 block: inhibitors of human CBF-beta and RUNX1 interaction. 230,000 tested, under 10 active. Potency, µM (top dose mostly 59.8 µM), for inactives: at the highest dose activity, negative = inhibition, usual class: inhibitors. AlphaScreen CBFb-His/RUNX1-biotin binding, biochemical; also: % of control where 0% means no effect
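CBF-beta (His) and RUNX1 (biotin), 30 nM each; 20 min preassociation; + compound, 15 min; + beads 50 ng each (Ni, streptavidin), 90 min; RT; AlphaScreen read.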
CtBP-E1A blk: blocks the CtBP interaction with E1A; activity change, % (no concentration beside the values); AlphaScreen GST-E1A/His-CtBP binding, 1536-well; stronger effect = lower value; AID 651724; 0.49% of 340,000 active; in the data active = activity change below about -65%; inconclusive = mostly about -30% to -63%; also: % is scaled to controls: 0 for no effect and ±100 for the full control effect
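Protein mix (5X: 125 nM each GST-E1A, His-CtBP) was incubated with pinned compound 2 h at 37 deg C in dark, in 50 mM Tris pH 8.0 buffer with 300 mM NaCl. Glutathione donor and nickel acceptor beads followed; AlphaScreen signal read after 1 h.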
Active calls of the source: *; ? = inconclusive; . = not tested or not shown; [ ] = remark or other dose. Sampled rows, rich in hits. Any-hit rate of the full collection: about 5.5%. Unless noted, calls follow the shape of the dose curve; as a rule, active = well fitted curve in the direction sought with a large enough effect; inconclusive = small, poorly fitted or top-dose-only effect, or another doubt; inactive = no such curve, though single readings can be large; an effect the other way counts as inactive or inconclusive.

SMILES	VP16 counter	Six1-Eya2 blk	MBNL1 CUG block	RORg inh	CBFb RUNX1 block	CtBP-E1A blk
CCOc1ccccc1-c1cnc(NC)cn1	.	16.4	.	.	.	0.0
CSCCC(NC(=O)C12CC3CC(CC(C3)C1)C2)C(=O)OCC(=O)c1ccc(Cl)cc1 (stereo unspecified)	1.0%	8.1	-2.3%	-4.3%	-0.7%	4.4
CN1CCN(c2ncc3nc(-c4cccs4)c(=O)n(Cc4ccc(F)cc4)c3n2)CC1	-6.7%	.	.	-44.7%	.	.
COc1ccc(NC(=O)CSc2nnc(Cc3cccs3)n2C)cc1	.	2.5	.	.	.	0.3
COc1cccc(NC(=O)CN2C(=O)C(=O)N(C3CCCC3)C2=O)c1	.	8.8	.	.	.	-8.1
Cc1cccc(NC(=S)NC(=O)c2ccc(Br)o2)c1C	?	0.6	3.1%	3.55µM*	-4.3%	.
Cc1c(Cl)sn(-c2ccc(Cl)cc2)c1=O	2.82µM*	-3.2	-7.5%	1.58µM*	2.5%	-1.8
CN(C)/C=C/C(=O)c1cccc(Cl)c1	10µM*	0.5	-6.0%	11.3%	-3.3%	-5.2
O=C(N/N=C/c1cccs1)c1cccc(NC(=O)c2ccc(Cl)cc2)c1	12.6µM*	.	-6.5%	10µM*	-4.8%	.
Cc1ccc(Oc2nc(CN3CCOCC3)nc3sc4c(c23)CCC(C)C4)cc1C (stereo unspecified)	11.2µM*	0.7	.	7.94µM*	3.1%	0.0
CCOc1ccc(NC(=O)c2ccc3c(c2)CCN3S(C)(=O)=O)cc1	-5.0%	1.3	-2.4%	?	.	-0.1
O=C(CCN1CCCC1Cc1ccccc1)c1ccc2c(c1)OCCO2 (stereo unspecified)	5.62µM*	-6.5	9.5%	5.01µM*	5.2%	-0.6
CCCCCC1=C2CNC(Cc3ccccc3)(C(=O)OC)C=C2C(C)C1=O (stereo unspecified)	-8.4%	.	.	2.6%	-13.6%	.
O=C(CCCSc1nc2ccccc2[nH]1)N1CCN(c2ccccc2)CC1	-3.3%	-1.6	-29.1%	0.9%	2.3%	-0.3
COc1ccc(-c2coc3cc(OC(C)=O)ccc3c2=S)cc1	.	-15.1	.	.	.	-20.3
Cc1cccc(C(=O)NC(=S)Nc2ccc(N3CCOCC3)cc2)c1	7.08µM*	-10.1	-2.0%	3.98µM*	?	-4.6
Cc1ccc(-c2ccc3c(c2)O[C@H](CN(C)C(=O)Nc2ccc(C(F)(F)F)cc2)[C@H](C)CN([C@H](C)CO)S3(=O)=O)cc1	.	3.3	.	.	.	0.0
CCN(c1ccccc1)S(=O)(=O)c1ccc(NN)nc1	.	-0.3	.	.	.	.
CCCC(=O)N1CCC1(C)C(=O)Nc1cc(C)ccc1C (stereo unspecified)	.	1.5	.	.	.	2.8
N/C(=N\OC(=O)c1ccc(Cl)cc1Cl)c1ccccn1	?	7.7	-7.3%	7.08µM*	?	0.1
COc1cccc(CC(=O)NN2C(=O)NC3(CCCCC3)C2=O)c1	.	22.2	.	.	.	2.2
CC(Sc1nc(N)cc(=O)[nH]1)C(=O)NCC(=O)Nc1ccc(F)c(F)c1F (stereo unspecified)	.	1.4	.	.	.	-2.0
COc1cccc(Nc2nc(N)nc(CCl)n2)c1	-20.8%	-14.0	6.7%	-18.8%	2.2%	-2.7
Cc1ccc2c(c1)nnn2C1CCN(S(=O)(=O)c2ccc(C(=O)N3C(C)CCCC3C)cc2)CC1 (stereo unspecified)	15.8µM*	-13.3	-3.2%	?	-0.2%	-1.8
CCc1cccc(CC)c1NC(=S)NCc1ccc2c(c1)OCO2	?	-6.9	-2.7%	8.91µM*	-18.3%	2.1
SMILES	VP16 counter	Six1-Eya2 blk	MBNL1 CUG block	RORg inh	CBFb RUNX1 block	CtBP-E1A blk
CC1CCCCC1NC(=O)NC(=O)CCl (stereo unspecified)	6.31µM*	9.6	.	5.01µM*	-4.5%	-12.7
COc1ccc(CNc2nc3ccccc3n2CCN2CCCCC2)cc1	-5.0%	-11.6	-9.9%	15.8µM*	9.5%	-8.7
O=[N+]([O-])c1ccccc1/C=N/Nc1nnc(-c2ccccc2)c(-c2ccccc2)n1	3.16µM*	-0.8	5.6%	3.16µM*	-5.6%	-5.7
Fc1ccc(CNC(=S)Nc2ccc(Cl)cc2Cl)cc1	5.62µM*	8.5	?	3.98µM*	4.6%	-3.8
O=[N+]([O-])c1ccc(CSc2ncnc3ccccc23)cc1	22.6%	-18.5	?	7.94µM*	-2.8%	8.7
CC(=O)Nc1ccc(S(=O)(=O)Nc2ccn(Cc3ccccc3Cl)n2)cc1	.	-8.1	-1.5%	.	.	-17.6
CCOc1ccc2c(c1)c(N=NC(N)=S)c(O)n2C	7.08µM*	?	?	?	-2.6%	?
O=C(c1cccs1)c1ccc(-c2cccs2)s1	12.6µM*	75.4	?	-22.7%	4.4%	69.4
O=C(NCCNC(=O)c1ccccc1F)c1ccco1	-6.2%	-0.9	1.6%	-11.1%	.	-4.8
CCC1CCCCN1S(=O)(=O)c1ccc(NC(=O)c2nc(S(C)(=O)=O)ncc2Cl)cc1 (stereo unspecified)	3.98µM*	-9.7	47.3%	3.16µM*	.	-1.6
COC(=O)c1cc(OC)c(OC)cc1NC(=S)N1CCN(c2ccccn2)CC1	6.0%	-6.9	0.6%	11.2µM*	1.7%	-0.3
S=c1[nH]nc(Cc2n[nH]c(=S)n2-c2ccccc2)n1-c1ccccc1	-14.2%	-8.2	-7.0%	22.9%	.	.
Cc1cc(C(=O)COC(=O)c2ccccc2O)c(C)n1Cc1cccs1	7.08µM*	-7.5	4.2%	3.55µM*	-1.2%	1.2
O=C1OC(/C(=C\Nc2ccc(F)cc2F)[N+](=O)[O-])c2ccccc21 (stereo unspecified)	?	10.6	-3.3%	14.1µM*	-11.9%	3.0
Cc1ccc(C(=O)Nc2ccccn2)cc1S(=O)(=O)N1CCOCC1	.	1.5	.	.	.	3.2
COc1cccc(C(=S)N2CCCC2)c1OC	0.0794µM*	-0.1	3.4%	?	.	.
Cc1ccc(-c2n[nH]c(=S)n2/N=C\c2ccco2)cc1	5.62µM*	-0.7	4.8%	6.31µM*	5.6%	0.5
NS(=O)(=O)c1ccc(CCNC(=O)c2cc3ccccc3oc2=O)cc1	-14.6%	-14.5	?	20.3%[1.91 µM]	.	-1.9
Cc1cccc(NC(=S)NC(C)CCc2ccccc2)c1 (stereo unspecified)	3.16µM*	3.9	-11.8%	7.08µM*	-2.4%	0.0
NC(=O)c1ccccc1N/C=C/C(=O)c1ccc(Cl)cc1Cl	3.98µM*	-12.4	?	0.631µM*	2.8%	-12.0
Cc1cccc(NC(=S)NC2CCCC2)c1C	7.08µM*	2.5	-0.9%	7.08µM*	.	-6.3
CCCCNC(=S)Nc1ccc(F)cc1	?	8.7	1.6%	12.6µM*	2.0%	-1.1
CC1(C)CC2(CCO1)C(Nc1ccccc1)=NC(=S)N2c1ccccc1 (stereo unspecified)	2.8%	14.2	.	25.1%	-0.8%	3.2
